Numbering of substitutions follows the chain as printed.

The labels stand for the following.
B1: GAAA (dsDNA)
DNA 1: GCTATCTAGTGCTCAGTACGCACTGGAAAAGGAAACTTCTGGCAGGACCAGGTCATGAGATCGGAAGAGCACACGTCTGAACTCCAGTCA
DNA 2: TGACTGGAGTTCAGACGTGTGCTCTTCCGATCTCATGACCTGGTCCTGCCAGAAGTTTCCTTTTCCAGTGCGTACTGAGCACTAGATAGC
RNA: AAUUUCUACUCUUGUAGAUAGGAAACUUCUGGCAGGACC
B2: GCCC (dsDNA)
DNA 1: B1 DNA 1 with A27C, A28C, A29C
DNA 2: B1 DNA 2 with T62G, T63G, T64G
RNA: B1 RNA
B3: GACA (dsDNA)
DNA 1: B1 DNA 1 with A28C
DNA 2: B1 DNA 2 with T63G
RNA: B1 RNA
B4: GCAA (dsDNA)
DNA 1: B1 DNA 1 with A27C
DNA 2: B1 DNA 2 with T64G
RNA: B1 RNA
B5: GAAT (dsDNA)
DNA 1: B1 DNA 1 with A29T
DNA 2: B1 DNA 2 with T62A
RNA: B1 RNA
B6: GCAG (dsDNA)
DNA 1: B1 DNA 1 with A27C, A29G
DNA 2: B1 DNA 2 with T62C, T64G
RNA: B1 RNA
B7: GACC (dsDNA)
DNA 1: B1 DNA 1 with A28C, A29C
DNA 2: B1 DNA 2 with T62G, T63G
RNA: B1 RNA
B8: GACG (dsDNA)
DNA 1: B1 DNA 1 with A28C, A29G
DNA 2: B1 DNA 2 with T62C, T63G
RNA: B1 RNA
B9: GAAG (dsDNA)
DNA 1: B1 DNA 1 with A29G
DNA 2: B1 DNA 2 with T62C
RNA: B1 RNA
B10: GAGT (dsDNA)
DNA 1: B1 DNA 1 with A28G, A29T
DNA 2: B1 DNA 2 with T62A, T63C
RNA: B1 RNA
B11: GAAC (dsDNA)
DNA 1: B1 DNA 1 with A29C
DNA 2: B1 DNA 2 with T62G
RNA: B1 RNA
B12: GAGG (dsDNA)
DNA 1: B1 DNA 1 with A28G, A29G
DNA 2: B1 DNA 2 with T62C, T63C
RNA: B1 RNA
B13: GACT (dsDNA)
DNA 1: B1 DNA 1 with A28C, A29T
DNA 2: B1 DNA 2 with T62A, T63G
RNA: B1 RNA
B14: GCCG (dsDNA)
DNA 1: B1 DNA 1 with A27C, A28C, A29G
DNA 2: B1 DNA 2 with T62C, T63G, T64G
RNA: B1 RNA
B15: GAGC (dsDNA)
DNA 1: B1 DNA 1 with A28G, A29C
DNA 2: B1 DNA 2 with T62G, T63C
RNA: B1 RNA
B16: GCAT (dsDNA)
DNA 1: B1 DNA 1 with A27C, A29T
DNA 2: B1 DNA 2 with T62A, T64G
RNA: B1 RNA
B17: GCAC (dsDNA)
DNA 1: B1 DNA 1 with A27C, A29C
DNA 2: B1 DNA 2 with T62G, T64G
RNA: B1 RNA
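Further: relative affinity from the bound to unbound sequence frequency ratio in Spec-seq.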

The target in the first test is dAsCas12a S542R (Acidaminococcus sp., UniProt U2UMQ6 1-1307, S542R;D908A;E993A;D1235A). Put plainly: Spec-seq (native PAGE EMSA with sequencing of bound and unbound); 25 mM Tris-HCl pH 7.4, 150 mM KCl, 5 mM MgCl2, 10% glycerol, 1 mM DTT, 40 ng/uL salmon sperm DNA; 400 nM Cas12a, 480 nM crRNA, 50 nM library, 37 C 1 h; native PAGE at room temperature; high values mean tight binding. Conditions: protein: recombinant. A general note: A gel shift assay detects complexes by their altered migration in electrophoresis.
Take B1: the binding signal is -8.7 lnKA.
Same read-out and setting: in the case of B2 it was -5 lnKA; in that of B3, -8.67 lnKA.
Consider B4, for which the binding signal is -8.78 lnKA.
As for B5, the binding signal was -8.54 lnKA.
Still for that read-out and setting: in the case of B6 it was -8.35 lnKA.
Same read-out and setting: with B7 the figure was -8.46 lnKA; with B8, -8.56 lnKA; with B9, -8.23 lnKA.
For B10, the binding signal was -8.58 lnKA.
On the same count and under the same terms, with B11 the figure was -8.59 lnKA; with B12, -8.75 lnKA.
On the same count and under the same terms, in the case of B13 it was -8.65 lnKA; in that of B14, -6.59 lnKA.
On the same count and under the same terms, with B15 the figure was -8.89 lnKA; with B16, -8.69 lnKA; with B17, -8.62 lnKA.

Another test addresses d-enCas12a (Acidaminococcus sp., UniProt U2UMQ6 1-1307, E174R;S542R;K548R;D908A;E993A;D1235A). Described as above. The following applies: protein: recombinant.
On to B1, for which the binding signal is -5.87 lnKA.
Consider B2, for which the binding signal is -2.96 lnKA.
Still for that read-out and setting: in the case of B3 it was -4.44 lnKA.
Still for that read-out and setting: with B4 the figure was -5.83 lnKA.
On the same count and under the same terms, in the case of B5 it was -5.79 lnKA.
Turning to B6, the binding signal was -6.02 lnKA.
The same measure, in the same setting: in the case of B7 it was -3.91 lnKA; in that of B8, -5.57 lnKA.
The same measure, in the same setting: in the case of B9 it was -5.82 lnKA; in that of B10, -5.78 lnKA; in that of B11, -5.9 lnKA.
Still for that read-out and setting: in the case of B12 it was -5.9 lnKA; in that of B13, -5.63 lnKA.
Regarding B14, the binding signal is -5.48 lnKA.
Still for that read-out and setting: in the case of B15 it was -5.66 lnKA.
Still for that read-out and setting: in the case of B16 it was -5.86 lnKA; in that of B17, -5.82 lnKA.

For another test, the target named is d-enCas12a-Ultra (Acidaminococcus sp., UniProt U2UMQ6 1-1307, E174R;S542R;K548R;M537R;F870L;D908A;E993A;D1235A). The description is as above. Conditions: protein: recombinant.
On to B1, for which the binding signal was -3.36 lnKA.
The same measure, in the same setting: with B2 the figure was -0.56 lnKA; with B3, -1.74 lnKA.
Still for that read-out and setting: with B4 the figure was -3.42 lnKA; with B5, -3.39 lnKA.
Turning to B6, the binding signal is -3.32 lnKA.
On the same count and under the same terms, with B7 the figure was -1.34 lnKA; with B8, -2.93 lnKA.
Same read-out and setting: with B9 the figure was -3.51 lnKA.
On the same count and under the same terms, in the case of B10 it was -3.48 lnKA; in that of B11, -3.33 lnKA.
Regarding B12, the binding signal was -3.51 lnKA.
Same read-out and setting: in the case of B13 it was -3.01 lnKA; in that of B14, -1.86 lnKA; in that of B15, -3.45 lnKA.
On the same count and under the same terms, with B16 the figure was -3.45 lnKA; with B17, -3.32 lnKA.
